Shown are actives, neighbours in structure and some others; about 7.3% of the full set was active somewhere.
p53 reactivator: re-activators of mutant p53; AID 504706; Potency, µM (series often up to 92.2 µM), without a hit: at the top dose activity change, positive = activation, usual class: activators; 0.063% of 320,000 active; H1299 p53-A138V BP100-luciferase reporter, luminescence, 24 h; note: % of control where 0% means no effect; nearly all actives have a fitted effect of over 45% in size
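p53-null H1299 cells stably carrying temperature-sensitive p53-A138V and a BP100-luciferase reporter were pinned with compounds (4-point, 1:5 series) and held 24 hrs at 37 deg C. Luminescence was read 10 min after detection reagent.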
SMN2 splice enh: enhancers of SMN2 splice variant expression; Potency, µM (titrated, usually from 46.1 µM), for the others: at the top dose activity change, positive = activation, hits mostly activators; 2.8% of 210,000 active; HEK293 SMN2-luciferase splicing reporter, luminescence, 30-36 h; note: % of control where 0% means no effect; nearly all actives have a fitted effect of over 55% in size
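qHTS luciferase splicing reporter: luminescence rises when SMN2 exon 7 is included in transfected HEK293 cells. Compound exposure lasted 30-36 h at 37C, with 4.5 mM final sodium butyrate as control, followed by a ONE-Glo read.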
Rab9 prom act: Rab9 promoter activation; Huh7 Rab9 promoter-luciferase reporter, luminescence, 24 h; Potency, µM (series often up to 9.22 µM), without a hit: at the highest dose activation, negative = inhibition, hits mostly activators; 2.8% of 320,000 active; AID 485297; note: % of control where 0% means no effect; nearly all actives have a fitted effect of over 60% in size
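Cell-based reporter: Huh7 stable for Rab9 promoter-driven luciferase, plated in reduced-serum medium with 10% FBS at 1500 cells/well, compound-treated 24 h at 37 °C, luminescence read after 10 min reagent.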
ELG1 genotoxic: induces genotoxicity in HEK293T cells with luciferase-tagged ELG1. Potency, µM (titrated, usually from 46 µM), inactives show top-dose activity change, positive = activation, actives largely listed as activators. HEK293T ELG1-luciferase reporter, luminescence, 16 h. 1.3% of 330,000 active. AID 504466; note: % of control where 0% means no effect; nearly all actives have a fitted effect of over 60% in size
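Quantitative HTS format in 1536-well plates. HEK293T ELG1-luciferase reporter cells receive test compound and are incubated 16 hr at 37 °C, 5% CO2; ONE-Glo added, 30 min room temperature, then luminescence read.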
NPC1 promoter act: activators of NPC1 promoter. 2.4% of 320,000 active. Huh7 NPC1 promoter luciferase reporter, 24 h. Potency, µM (titrated, usually from 9.22 µM), for the others: at the top dose activation, most hits filed as activators; note: % of control where 0% means no effect; nearly all actives have a fitted effect of over 60% in size
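Luminescence from an NPC1 promoter-driven luciferase reporter in stably transfected Huh7 cells was measured after 24 h compound treatment at 37 °C, followed by 10 min ambient incubation with luciferase detection reagent.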
FLuc counter: counter-screen for miR-21 project: firefly luciferase inhibitors or activators. P08659. purified FLuc, Km substrates, luminescence inhibition. AID 588342. Potency, µM (doses to about 57.5 µM), for the others: at the top dose activity change, negative = inhibition, actives largely listed as inhibitors. 6.9% of 360,000 active;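 note: plate controls were vehicle for no effect and reference inhibitor for full effect; nearly all actives have a fitted effect of over 55% in size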
Target sequence (P08659 whole entry, looked up): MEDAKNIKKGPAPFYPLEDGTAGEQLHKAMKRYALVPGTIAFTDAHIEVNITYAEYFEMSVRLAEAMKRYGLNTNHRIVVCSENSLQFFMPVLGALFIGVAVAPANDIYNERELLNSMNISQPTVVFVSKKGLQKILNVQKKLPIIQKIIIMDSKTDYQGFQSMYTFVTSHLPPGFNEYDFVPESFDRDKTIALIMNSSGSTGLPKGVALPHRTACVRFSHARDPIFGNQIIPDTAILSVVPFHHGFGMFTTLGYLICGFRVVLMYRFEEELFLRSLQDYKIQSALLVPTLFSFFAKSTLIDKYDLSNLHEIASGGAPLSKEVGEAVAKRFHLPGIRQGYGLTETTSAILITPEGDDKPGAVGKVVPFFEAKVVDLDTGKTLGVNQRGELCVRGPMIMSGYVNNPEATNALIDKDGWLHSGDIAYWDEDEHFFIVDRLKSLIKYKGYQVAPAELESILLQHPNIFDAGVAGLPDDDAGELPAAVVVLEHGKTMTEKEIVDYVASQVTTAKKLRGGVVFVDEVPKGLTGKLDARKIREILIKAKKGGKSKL
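Purified P. pyralis luciferase (10nM final) with 10uM D-luciferin and 10uM ATP (Km levels) in 50mM Tris acetate pH 7.5, 10mM Mg acetate, 0.01% Tween-20, 0.05% BSA; qHTS 6-point titration, ~60 µM downward; luminescence read.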
Active calls of the source: *; ? = inconclusive; . = not tested or not shown; [ ] = dose if it differs, or a comment. Calls come from the whole dose curve; as a rule, active = well fitted curve in the direction sought with a large enough effect; inconclusive = small, poorly fitted or top-dose-only effect, or another doubt; inactive = no such curve, though single readings can be large; an effect the other way counts as inactive or inconclusive. Potency is the fitted concentration of half-maximal effect.

SMILES	p53 reactivator	SMN2 splice enh	Rab9 prom act	ELG1 genotoxic	NPC1 promoter act	FLuc counter
CCOC(=O)N1CCN(S(=O)(=O)c2ccc(C(=O)Nc3nc4ccccc4s3)cc2)CC1	-7%	-16%	-6%	-1%	0%	0%
COc1ccccc1CN1CCC2(CC1)CCN(C(C)=O)CC2	.	1%	.	.	.	.
Cc1ccccc1C(=O)Nc1ccccc1OCc1cc(=O)n2ccccc2n1	.	.	.	.	.	-10%
O=C(NC1CCCCC1)c1ccc(Cn2cc(Br)cn2)o1	0%	0%	0%	4%	7%	-10%
COc1ccc(-c2cn3cccc(C)c3n2)cc1Br	?	11µM*	2.8µM*	?	3.5µM*	2.4µM*
N#CC(C#N)=c1ccc2c(c1)N1C3=C(CCCC3)CC3CCCCC31N=2 (configuration not stated)	-1%	-108%	1%	-8%	-5%	12µM*
COc1ccc(NC(=O)Cn2cc(C(=O)c3ccccc3OC)c(=O)c3ccc(C)nc32)cc1OC	.	.	.	.	.	-9%
COc1ccc(/C=C2\CCC(C3CCCC3)C2=O)c(OC)c1OC (configuration not stated)	5%	.	0%[1.84 µM]	11%	-4%	24µM*
COc1ccccc1N1CCN(c2ncnc3c2nnn3C)CC1	.	.	.	.	.	5%
CSc1ccc(/C=N/n2c(C)cc(C)cc2=O)cc1	29%	?	2.8µM*	10µM*	?	15µM*
CCOC(=O)N1CCC(NC(=O)c2ccc3c(c2)N(Cc2ccc(F)cc2)C(=O)c2ccccc2S3(=O)=O)CC1	.	5%	.	.	.	-4%
O=C(Nc1ccc(S(=O)(=O)NCc2ccccc2)cc1)Nc1ccc2c(c1)OCO2	?	?	27%	?	30%	21µM*
Oc1ccc(/C=N/Nc2nc(-c3ccc(Cl)cc3)cc(C(F)(F)F)n2)cc1	-4%	-24%	-3%	-7%	2%	27µM*
Cc1ccc(CN(CC(=O)NC2CCCC2)C(=O)CSc2nnc(COc3ccccc3)o2)cc1	-2%	1%	-1%	7%	-9%	-2%
COc1cccc(CNC(=O)c2oc3ccc4c(c3c2C)C(=O)CC(C)(C)O4)c1OC	.	6%	.	.	.	3.4µM*
Cc1ncc(/C=C2\C(=O)Nc3ccccc32)[nH]1	3%	.	15%	8%	?	?
Cc1ccc(NC(=O)NC(=O)COc2c(F)c(F)cc(F)c2F)c(C)c1	8%	.	.	-3%	.	.
CCCCC(=O)/C=C/n1c(=S)oc2ccccc21	?	-6%[1.84 µM]	-35%	-11%	-19%	2.4µM*
O=S(=O)(/N=C(/Nc1nc2ccccc2s1)c1ccccc1)c1ccc(F)cc1	?	.	?	14%	13%	19µM*
O=C(Nc1ccc(Oc2ccsc2C(=O)O)cc1)c1ccccc1	4%	.	-8%	0%	-1%	24µM*
Clc1cccc(Nc2ncnc3c2cnn3-c2ccccc2)c1	-1%	2%	17%	?	25%	27µM*
COc1cc(C=O)ccc1OCCCCOc1ccccc1[N+](=O)[O-]	-3%	4%	1%	1%	0%	-29%
COc1cc(NS(=O)(=O)c2cnc(N)nc2)cc(OC)c1	.	.	.	.	.	3%
CCCN(CCC)c1ccc(/C=C/c2ccc3cc(OCC)ccc3n2)cc1	?	.	2.2µM*	10%	?	6.7µM*
NNC(=O)c1nn(-c2ccc(Cl)cc2)cc1O	17%	.	?	1%	?	13µM*
SMILES	p53 reactivator	SMN2 splice enh	Rab9 prom act	ELG1 genotoxic	NPC1 promoter act	FLuc counter
C/C(=N/NC(=O)c1ccccn1)c1c[nH]c2ccccc12	9%	.	3.5µM*	10µM*	2.2µM*	5.4µM*
COc1ccc(-c2ccc(SCC(=O)Nc3nnc(C)s3)nn2)cc1	-1%	?	?	8%	6%	1.3µM*
Cc1cc(C(=O)Nc2cccc(NC(=O)c3ccco3)c2)ccc1[N+](=O)[O-]	-4%	.	0%	-10%	-3%	19µM*
Cc1nn(-c2ccccn2)c2c1-c1nc(N3CCOCC3)ncc1CC2	16%	-27%	10%	2%	6%	-10%
O=C(Nc1nnc(C2CC2)s1)C1Cc2ccccc2CN1S(=O)(=O)c1ccccc1F (configuration not stated)	15%	0%	24%	1%	?	?
Cc1ccc(OCC(=O)Nc2c(C(=O)c3ccc(Cl)cc3)oc3ccccc23)cc1C	.	-2%	.	.	.	1%
O=c1[nH][nH]cc1C=Nc1ccc(Cl)cc1Cl	-4%	-4%	-2%	9%	-4%	7.6µM*
Cc1ccc(CNC(=O)CO/N=C/c2ccc(C(C)(C)C)cc2)cc1	10%	-16%	-4%	-3%	-2%	?
O=C(Nc1ccc2c(c1)OCO2)Nc1ccccc1F	?	.	0.5µM*	0.92µM*	0.45µM*	2.4µM*
CC(C)C(=O)Nc1cccc(NC(=S)NC(=O)c2cccs2)c1	24%	.	2.8µM*	19%	2.8µM*	-16%
Cc1nn(C)c2c1c(C(F)(F)F)cc(=O)n2CC(=O)NCc1ccccc1Cl	.	.	.	.	.	5%
NC(=O)C1CCN(C(=O)COc2ccc(Nc3ccccc3)cc2)CC1	3%	.	-4%	4%	1%	-20%
Cc1ccc(OCc2cc(C(=O)N3CCN(c4ccccc4)CC3)no2)cc1C	?	.	2µM*	3.7µM*	2.5µM*	6µM*
Cn1c(O)c(C(C#N)=C2N=c3ccccc3=N2)c2ccccc21	7%	5%	6%	1%	15%	9.5µM*
N/C(=N\c1nc2ccccc2o1)NC(=O)c1ccccc1F	?	?	2.5µM*	?	1.6µM*	8.5µM*
